# High-throughput results (PubChem)
# PDI turbidity = inhibitors of human protein disulfide isomerase; P07237; PDI insulin aggregation turbidity, A650, 90 min; inhibition, % at 10 µM; actives 0.052% (n = 350,000);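 active means mean inhibition across replicates of 30% or more, whatever share of single replicates reach that level; inconclusive means mean inhibition below 30% while every single replicate reaches 30%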
# ALR inh = human ALR oxidase inhibition via reduced H2O2; purified ALR, DTT oxidation, H2O2 HRP-luminol luminescence; inhibition, % (no concentration beside the values); actives 3.8% (n = 290,000); AID 485317;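 active means mean replicate inhibition above about 79%, with every replicate also reaching it, limit read from the data; inconclusive means only one of the two criteria met; inactive means mean below limit and not every replicate reaching it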
# CendR NRP1 mod = alters CendR peptide binding to human NRP-1. O14786. FAM-RPARPAR peptide binding to NRP-1, fluorescence polarization. inhibition, % at 25 µM. actives 0.85% (n = 360,000);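 active means inhibition or corrected inhibition above about 18%, plus a signal ratio from 0.5 to 1.5, limit read from the data, passing the limit was not always enough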
# ARNT-TACC3 inh = disruptors of human ARNT/TACC3 interaction. Q9Y6A5. AlphaScreen His-ARNT PAS-B/GST-TACC3 binding, luminescence; TACC3 fragment carries E629A point mutation. inhibition, % at 9.99 µM. actives 0.66% (n = 390,000);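 active means mean inhibition of replicates at least 50% and at least half of replicates each reaching 50%; inconclusive means half or more replicates reach 50% but mean below 50%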
# PglD inh = blocks C. jejuni PglD acetyltransferase activity; purified PglD enzyme, DTNB colorimetric CoA detection; inhibition, % at 12.5 µM; actives 0.098% (n = 360,000); in the data active means inhibition above about 16%, passing the limit was not always enough; inconclusive means no clear call, values can overlap the other calls
# ERp5 inh = inhibitors of human ERp5 | inhibition, % at 9.99 µM | actives 0.05% (n = 350,000) | ERp5 insulin aggregation, absorbance 650 nm, 90 min | Q15084 | AID 651711;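 active means mean replicate inhibition above about 25%, with every replicate also reaching it, limit read from the data, passing the limit was not always enough; inconclusive means only one of those two criteria met; inactive means neither criterion met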
# Numbers stand for hits; - = inactive; ? = inconclusive; . = not tested or not shown. The full list was thinned out, with hits kept by preference.
SMILES,PDI turbidity,ALR inh,CendR NRP1 mod,ARNT-TACC3 inh,PglD inh,ERp5 inh
COc1ccccc1N1C(=O)CC(N2CCc3ccccc32)C1=O (stereo unspecified),-,-,-,-,-,.
CCOC1OC2C(CO)OC(n3cnc4c(N)ncnc43)C2O1 (stereo unspecified),-,-,-,-,-,-
CN(C)c1ccc(/C=N/NC(=O)c2nonc2N)cc1[N+](=O)[O-],-,-,25,-,-,-
Nc1nc(N)c(N=O)c(OCC2CCCCC2)n1,-,92,-,-,-,-
C=CCOc1ccc(C=NNc2ccc(S(=O)(=O)Nc3ccccc3C(=O)O)cc2[N+](=O)[O-])cc1OC,-,90,-,-,-,-
CCCCNC(=O)c1ccc(CS(=O)(=O)c2ccc(OC)cc2)o1,.,.,-,-,-,-
CCNC(=O)Oc1ccc(-c2csnn2)cc1,-,99.0,-,-,.,-
COCC(=O)N1[C@@H](C#N)[C@@H](c2ccccc2C2=CCCCC2)[C@@H]1CO,.,.,.,.,.,-
O=C(NCc1ccccc1)c1cc(C2CCCCN2C(=O)CCCc2ccccc2)on1 (stereo unspecified),-,.,-,.,-,-
Cc1ccc(-c2csc(N)n2)cc1,-,.,-,-,-,-
O=c1[nH]c2ccc(N/C(=N/S(=O)(=O)c3ccccc3)c3ccccc3)cc2[nH]1,-,-,21,-,.,.
Nc1ncnc2c1ncn2C1OC(CO)C2OC21 (stereo unspecified),.,.,24,.,.,-
O=C(O)C[C@H]1c2cc(F)ccc2S(=O)(=O)N1C1CCCC1,-,.,-,.,-,-
C/C(=N/NC(=O)CSc1nc2ccccc2n1C)c1ccc(O)cc1,-,99,-,-,.,-
C[C@@H]1CN([C@H](C)CO)C(=O)c2cc(NC(=O)NC3CCCCC3)ccc2O[C@@H](C)CCCCO[C@@H]1CN(C)C(=O)c1ccccc1,.,.,.,-,-,-
O=C(NNC(=S)Nc1ccc(Cl)cc1)c1cccs1,-,96.8,-,-,.,-
O=C(N[C@@H]1C=C[C@H](CC(=O)N2CCN(c3ccccc3)CC2)O[C@H]1CO)c1ccncc1,.,.,.,-,-,-
O=C(N/N=C/c1cc([N+](=O)[O-])ccc1O)C(O)(c1ccccc1)c1ccccc1,-,-,-,48.7,-,-
CC(C)COC(=O)C(N)C(C(=O)OCC(C)C)c1ccccc1 (stereo unspecified),-,-,29.7,-,-,.
CN(C)c1ccc(CNC(=O)C2CCN(S(=O)(=O)c3ccc4c(c3)CCCC(=O)N4)CC2)cc1,-,98.1,-,-,-,-
COCc1cn(CC[C@H]2CC[C@@H](NC(=O)c3ccncc3)[C@H](CO)O2)nn1,.,.,.,-,-,-
CN1CCN(Cc2cc(COCc3ccccc3)c3cccnc3c2O)CC1,-,.,-,-,-,.
O=C1NN(c2ccccc2)C(=O)/C1=C\c1ccccc1,-,90,-,8.4,-,-
CC(C)NC(=O)N1CC2(C1)[C@H](c1ccccc1)[C@H](CO)N2C(=O)C1CC1,.,.,.,.,.,-
C[C@H](CO)N1C[C@H](C)[C@H](CN(C)Cc2ccccc2)OCCCC[C@H](C)Oc2ccc(NC(=O)Nc3ccccc3)cc2C1=O,.,.,.,-,-,-
SMILES,PDI turbidity,ALR inh,CendR NRP1 mod,ARNT-TACC3 inh,PglD inh,ERp5 inh
O=C(CCc1ccccc1)N1CCN(c2ccccc2F)CC1,-,-,-,-,-,-
C[C@H]1CN([C@@H](C)CO)C(=O)c2cc(C3=CCCCC3)cnc2O[C@@H]1CN(C)C(=O)c1ccncc1,.,.,.,-,-,-
CCCCCCCCCOC(=O)C(CC(=O)O)N1CCOCC1 (stereo unspecified),-,-,32.1,-,-,-
C(=C\c1ccc(C2[C@@H]3CN(Cc4cccnc4)C[C@H]2N3)cc1)/c1ccccc1 (stereo partly specified),.,.,.,.,.,-
CC1CCc2c(sc3nc(CN4CCOCC4)nc(Sc4ccccc4)c23)C1 (stereo unspecified),-,98,-,-,-,.
CCN(CC)c1ccc(NC(=O)COc2ccc(-n3cnnn3)cc2)cc1,-,98.8,-,-,-,-
